GLA spleen mod – qHTS Assay for Inhibitors and Activators of Human alpha-Galactosidase From Spleen Homogenate. Alpha-galactosidase A (Homo sapiens), P06280. human spleen homogenate, 4MU-alpha-Gal fluorescence, 40 min. Potency, µM (series often up to 80 µM), for inactives: at the top dose activity change, negative = inhibition, actives largely listed as inhibitors. 240,000 tested, 0.008% active. AID 2107, 2009;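 further: potency means the concentration at half of the fitted maximal effect; 0% = enzyme with vehicle and -100% = no enzyme basal signal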
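Inhibition or activation of alpha-galactosidase in human spleen homogenate is scored by 4-MU fluorescence after 40 min at 37C, pH 5.0, with 1 mM substrate. AC50s come from concentration-response fitted to the Hill equation.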
GLA inh pH 4.5 – qHTS Assay for Inhibitors of Human alpha-Galactosidase at pH 4.5. 230,000 tested, under 10 active. purified enzyme, 4-MU-alpha-Gal fluorescence, pH 4.5. activity change, negative = inhibition, % at 105 µM;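 further: 0% = full activity with enzyme and -100% = basal without enzyme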
Target sequence (P06280 whole entry, looked up): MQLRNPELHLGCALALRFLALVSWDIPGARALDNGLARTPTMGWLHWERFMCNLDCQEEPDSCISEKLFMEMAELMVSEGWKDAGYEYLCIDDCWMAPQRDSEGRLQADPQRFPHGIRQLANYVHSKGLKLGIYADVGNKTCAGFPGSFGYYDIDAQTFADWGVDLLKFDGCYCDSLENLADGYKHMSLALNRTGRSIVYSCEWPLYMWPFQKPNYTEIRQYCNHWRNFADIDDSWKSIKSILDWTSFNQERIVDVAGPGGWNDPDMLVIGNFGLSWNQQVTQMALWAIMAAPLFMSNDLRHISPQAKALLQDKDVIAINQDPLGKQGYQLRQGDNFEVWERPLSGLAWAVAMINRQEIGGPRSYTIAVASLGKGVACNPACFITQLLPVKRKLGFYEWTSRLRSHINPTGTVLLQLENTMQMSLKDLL
GAA inh – qHTS Assay for Inhibitors of Human alpha-Glucosidase as a Potential Chaperone Treatment of Pompe Disease | Lysosomal alpha-glucosidase (Homo sapiens), P10253 | purified human GAA, 4-MU-alpha-glucoside fluorescence | Potency, µM (titrated, usually from 76.9 µM), without a hit: at the highest dose activity change, negative = inhibition, usual class: inhibitors | 200,000 tested, 0.005% active | AID 1466, 2008;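 further: potency means the concentration at half of the fitted maximal effect; plate controls were uninhibited enzyme wells for no effect and no-enzyme background for full effect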
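AC50 values come from Hill fits of compound titrations (up to 77 uM) against 4 nM human enzyme. Substrate 4-methylumbelliferyl-alpha-D-pyranoside at 400 uM, pH 5.0 citrate buffer, 20 min room temperature; fluorescence Ex 365/Em 440 after alkaline stop.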
GAA glycogen mod – qHTS Assay for Inhibitors and Activators of Human alpha-Glucosidase Cleavage of Glycogen | Lysosomal alpha-glucosidase (Homo sapiens), P10253 | recombinant GAA, glycogen substrate, Amplex Red glucose oxidase fluorescence | Potency, µM (top dose mostly 76.4 µM), for the others: top-dose activity change, negative = inhibition, actives largely listed as inhibitors | 300,000 tested, 0.38% active | AID 2100, 2009;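 further: potency means the concentration at half of the fitted maximal effect; 0% = full enzyme reaction and -100% = no-enzyme basal signal; the screen sought inhibitors and activators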
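qHTS, 1536-well; enzyme 4 nM final; cpd up to 77 uM; substrate bovine liver glycogen 30 ug; 50 mM citrate/phosphate pH 5.0, 0.01% Tween-20; 37 C, 40 min; Amplex Red detection 45 min RT; Hill fit → AC50.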
GAA spleen mod – qHTS Assay for Inhibitors and Activators of Human alpha-Glucosidase From Spleen Homogenate; Lysosomal alpha-glucosidase (Homo sapiens), P10253; human spleen homogenate, 4-MU-alpha-glucoside fluorescence; Potency, µM (top dose mostly 79.9 µM), without a hit: at the top dose activity change, negative = inhibition, hits mostly inhibitors; 240,000 tested, 0.006% active; AID 2112, 2009;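 further: potency means the concentration at half of the fitted maximal effect; 0% = enzyme with vehicle and -100% = no enzyme basal signal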
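Human spleen homogenate (1 ug) incubated with compounds and 1 mM 4-methylumbelliferyl-alpha-D-glucopyranoside in pH 5.0 citrate/phosphate buffer, 37 C, 40 min. Stopped at pH 10; 4-MU fluorescence (Ex 365/Em 440 nm); AC50 by Hill fit.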
N370S GC – qHTS Assay for Inhibitors and Activators of N370S glucocerebrosidase as a Potential Chaperone Treatment of Gaucher Disease; N370S GC spleen homogenate, 4MU-glucoside fluorescence; Potency, µM (doses to about 59.4 µM), without a hit: top-dose activity change, negative = inhibition, most hits filed as inhibitors; 330,000 tested, 0.092% active; AID 2101, 2009;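 further: potency means the concentration at half of the fitted maximal effect; 0% = full enzyme activity and -100% = no enzyme basal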
* hit, by the source's call; ? = inconclusive; . = no result shown; [ ] = dose if it differs, or a comment. The list is not random: actives were taken first. Their share in the collection is about 0.43%. The call rests on the fitted dose curve; in most records, active means well fitted curve in the direction sought with a large enough effect; inconclusive means small, poorly fitted or top-dose-only effect, or another doubt; inactive means no such curve, though single readings can be large; an effect the other way counts as inactive or inconclusive.

SMILES	GLA spleen mod	GLA inh pH 4.5	GAA inh	GAA glycogen mod	GAA spleen mod	N370S GC
Cc1cc(NC(=O)CN2CCN(c3ccc(O)cc3)CC2)no1	0.8%	4.5	0.4%	8.91µM*	-9.8%	6.2%
CCOc1ccc(N(CC)S(=O)(=O)c2c(C)[nH]c(=O)[nH]c2=O)cc1	.	.	.	-2.4%	.	-6.0%
COc1ccc(CNc2nc(-c3cccnc3)nc3ccccc23)c(OC)c1	-24.8%	.	.	.	1.6%	11.2µM*
Cn1cnc([N+](=O)[O-])c1Nc1ccc(O)cc1	3.2%	-8.0	?	28µM*	-8.7%	18.2%
Oc1ccc(/C=N/Nc2ccccc2)cc1	-1.8%	10.8	7.9%	?	0.7%	-1.7%
O=C(CCSc1ccccc1)N1CCN(c2ccccc2)CC1	7.7%	8.1	2.6%	-13.3%	2.3%	10.1%
O=C1Cc2cc(S(=O)(=O)N3CCN(c4cccc(C(F)(F)F)c4)CC3)ccc2N1	.	.	.	9.47µM*	.	.
CCC(C)c1ccc(NC(=S)NCc2ccccc2OC)cc1 (stereo not given)	-7.3%	2.1	-2.9%	-14.4%	-11.3%	10.6%
CCOC(=O)C1CCN(c2nc3ccccc3nc2C(C#N)C(=O)NCCc2ccccc2)CC1 (stereo not given)	-13.2%	.	-5.4%[15.4 µM]	14µM*	-9.9%	-13.8%
O=C(CNC(=O)Cc1ccccc1)N=Nc1c(O)[nH]c2ccccc12	.	.	.	-3.0%	.	-7.9%
CCc1ccc(O)c(N=Cc2cccc(C)c2O)c1	4.4%	-5.9	2.8%	15.7µM*	-8.4%	-6.8%
O=c1nc2ccccc2c2n1CC(CN1CCN(c3ccccc3)CC1)N2 (stereo not given)	-1.4%	.	.	.	7.9%	5.4%
CCc1cc2c(nc1CC)CCN(CC/C(C)=N/O[C@@H](C)c1cn([C@H](CO)Cc3ccccc3)nn1)C2	-1.9%[17.5 µM]	.	.	.	-6.6%[17.4 µM]	15.7%[12.8 µM]
Cc1ccc(CNc2ccc(N3CCOCC3)cc2)s1	-0.3%	4.8	-3.4%	28µM*	-2.6%	-6.4%
COc1ccc(O)c(/C=N/c2sc(C)c(C)c2C#N)c1	-2.9%	7.8	-8.1%	14µM*	-7.6%	3.6%
O=C(CBr)Nc1c2c(nn1-c1ccccc1)CSC2	.	.	.	.	.	-14.8%
Oc1ccccc1N=Cc1ccc[nH]1	4.6%	2.7	1.2%	2.82µM*	3.6%	2.1%
COc1ccc(-c2cc(Nc3ccccc3NC(=O)C(F)(F)F)n(CCC#N)n2)cc1	3.9%	0.3	-0.6%	35.5µM*	-3.2%	10.8%
N.N.N.N.N.N.N.N.N.N.N.N.N.N.O.O.[Cl-].[Cl-].[Cl-].[Cl-].[Cl-].[Cl-].[Ru].[Ru].[Ru]	5.8%	-14.8	.	.	2.1%	-0.9%
COCCCNC(=S)NNC(=S)Nc1ccccc1	1.7%	-5.0	-2.2%	6.26µM*	-1.9%	-13.6%
COc1cccc([C@@H]2Oc3ccc(Br)cc3C[C@H]2OC(=O)Nc2ccc(C)c(Br)c2)c1	5.2%	-6.9	.	.	3.9%	16.0%
COc1cc(/C=N/NC(=O)c2cn(-c3cccc(C)n3)cn2)ccc1O	-5.9%	-14.5	-32.1%	25.1µM*	-3.8%	16.1%
O=C(CSc1ncc(C(F)(F)F)cc1Cl)N1CCN(S(=O)(=O)c2ccc(Cl)cc2)CC1	11.5%	-1.2	?	-5.8%	-10.2%	6.2%
Cc1cc(NC(=O)NC2(C(F)(F)F)Oc3ccc(Cl)cc3O2)no1 (stereo not given)	-4.4%	-2.7	-1.1%	7.08µM*	-2.2%	-5.8%
Cc1ccc(C)c(NC(=S)NNC(=O)c2ccco2)c1	9.3%	-9.2	-0.1%	22.4µM*	-0.1%	-4.8%
SMILES	GLA spleen mod	GLA inh pH 4.5	GAA inh	GAA glycogen mod	GAA spleen mod	N370S GC
COc1cccc2c(SCC(=O)N/N=C/c3ccccc3)cc(C)nc12	8.3%	-7.0	-14.4%	-10.2%	4.4%	-6.4%
Cc1ccc(Nc2nc(-c3c(C)nc4ccccn34)cs2)cc1	8.7%	-7.3	-7.2%	28.2µM*	5.6%	-9.8%
O=C(c1ccc2[nH]c(=O)c(=O)[nH]c2c1)N1CCN(c2ccccc2)CC1	.	.	.	.	.	-7.2%
CCOC(=O)c1cc2oc(C(c3nnnn3C3CCCCC3)N3CCOCC3)cc2[nH]1 (stereo not given)	-10.5%	-7.7	-4.3%	-2.2%	-15.8%	12.6µM*
Cc1ccc(NNC(=O)c2cc(C(C)(C)C)nn2Cc2ccccc2)cc1	2.1%	-5.7	-5.9%[15.4 µM]	11.2µM*	3.1%	7.9%
COc1ccc2c(c1)c(C(=O)N/N=C/c1ccc(O)c(O)c1)c(C)n2C	-17.0%	-6.0	-9.1%	31.6µM*	-23.1%	-1.4%
Cc1nc2cnc(Oc3ccccc3)nc2n(Cc2cccs2)c1=O	0.8%	.	.	.	-3.7%	3.3%
CC1(C(=O)O)Sc2[nH]c(=O)sc2C2c3ccccc3OC(=O)C21 (stereo not given)	6.4%	1.9	0.9%	25.1µM*	5.5%	-7.7%
COc1ccc(-c2cc(OC(=O)c3cccc(Cl)c3)c3c(C)oc(C)c3c(=O)c2)cc1	.	.	.	-7.9%[76.3 µM]	.	.
CC(C)(C)c1cc(C(=S)N2CCN(CCO)CC2)cc(C(C)(C)C)c1O	-12.5%	-8.0	-1.9%	-2.0%	-15.5%	17.8µM*
CCc1cc2c(nc1CC)CCN(CC/C(C)=N/OCC[C@@H]1C=C[C@H](OC(C)=O)[C@H](COC(C)=O)O1)C2	11.7%[17.5 µM]	.	.	.	-4.2%[17.4 µM]	8.6%[12.8 µM]
N#C/C(=C\c1ccc(O)c(O)c1)C(=O)N1CCCC1	-19.2%	-13.3	-2.9%	2.82µM*	-21.4%	-27.0%
CC(=O)N1CCN(c2ccc(NCc3ccc(C)s3)cc2)CC1	-2.8%	2.5	-1.8%[15.4 µM]	15.7µM*	-6.6%	-12.3%
C=CC1=C[C@@H](O)C2OC2C12OCCCO2 (stereo not given in full)	7.8%[17.5 µM]	.	.	.	0.6%[17.4 µM]	6.4%[12.8 µM]
Oc1ccc(-c2nc(-c3ccc(O)c(O)c3)cs2)cc1	6.1%	-1.5	-9.2%	11.1µM*	0.9%	-17.9%
COc1cc(/C=N/Nc2nncn2/N=C/c2ccc(O)c(OC)c2)ccc1O	1.1%	-2.7	0.7%	10µM*	-5.4%	-6.6%
COCCNC(=S)N/N=C/c1ccc(N2CCOCC2)cc1	2.9%	8.9	4.8%	?	3.9%	-2.2%
